# In the library only some 1.8% were active in any assay of this set; here they are far more common.
# GCN5L2 inh: GCN5L2 (KAT2A) acetyltransferase inhibition. Q92830. GCN5L2 HAT assay, ThioGlo1 CoA-SH fluorescence. Potency, µM (top dose mostly 58.9 µM), for inactives: at the highest dose activity change, negative = inhibition, usual class: inhibitors. 0.21% of 390,000 active. AID 504327; further: on the % scale 0 is the no-effect control and ±100 the full control effect
#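 Enzyme at 20nM final was mixed with library compounds for 15 min at room temperature. Peptide H3(1-25) at 75uM, acetyl-CoA at 70uM and ThioGlo1 at 50uM were then added. Plates were read immediately and after 20 min (Ex340nm/Em540nm).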
# GLP1R cytotox: cytotoxicity in counter-screen for GLP-1R inverse agonists | HEK293 cAMP-luciferase reporter cells, luminescence, 24 h | Potency, µM (series often up to 38.3 µM), for inactives: at the top dose activity change, negative = inhibition, hits mostly inhibitors | 0.13% of 410,000 active | AID 624418;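 further: loss of luciferase light is scored as toxicity; on the % scale 0 is the no-effect control and ±100 the full control effect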
#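 Luminescence readout: signal drop marks cytotoxicity. Plated cells grew 12 h at 37 °C, 5% CO2, received 23 nL compound for 24 h, then got luciferase reagent, read after 12 min at RT.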
# GLP-1R inv ag: acts as inverse agonist at human GLP-1 receptor | P43220 | HEK293 GLP-1R CRE-luciferase, luminescence, 24 h; GLP-1R form is constitutively active | Potency, µM (top dose mostly 38.3 µM), for inactives: at the highest dose activity change, negative = inhibition, most hits filed as inhibitors | 1.6% of 410,000 active | AID 624417; further: on the % scale 0 is the no-effect control and ±100 the full control effect; nearly all actives have a fitted effect of over 55% in size
#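 Inverse agonism was detected as reduced cAMP-driven luciferase luminescence after 24 h compound treatment. The cells were HEK293 clones expressing constitutively active human GLP-1R with the reporter. Reporter-only and GPR119 cell lines served as counterscreen controls.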
# PTHR1 ag: agonists of human PTHR1 parathyroid hormone receptor; Q03431; HEK293 GP2 PTHR1 cells, GloSensor cAMP luminescence, 1 h; Potency, µM (titrated, usually from 115 µM), for inactives: at the highest dose activation, most hits filed as activators; 0.075% of 410,000 active; AID 743266; further: nearly all actives have a fitted effect of over 55% in size
#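 HEK-293-derived GP2 cells expressing PTHR1 and a GloSensor cAMP reporter, 3,000/well, plated overnight, given luciferin plus IBMX (each 0.5 mM as added) for 1 h at 37 °C, then compound for 1 h at 37 °C. Luminescence was read after 15 min at room temperature.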
# RGS4 inhibitor: blocks human RGS4-accelerated GTP hydrolysis; P49798; Transcreener GDP fluorescence polarization, RGS4-accelerated GTP hydrolysis; Potency, µM (doses to about 114 µM), for inactives: at the top dose activity change, negative = inhibition, actives largely listed as inhibitors; 0.039% of 390,000 active; further: on the % scale 0 is the no-effect control and ±100 the full control effect; nearly all actives have a fitted effect of over 75% in size
#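 MLSMR compounds (23 nl, pin-transferred) preincubated 10 min at room temperature with a 500nM (2x) first reagent, then RGS4 at 900nM (2x) plus Transcreener GDP mix added; fluorescence polarization (620/688 nm) read before and after 90 min at 30 °C.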
# GLP-1R agonist: agonists of human GLP-1 receptor. HEK293 GLP-1R CRE-luciferase, luminescence, 4-6 h; cells express a hypersensitive GLP-1R form. Potency, µM (top dose mostly 45.6 µM), for the others: top-dose activation, most hits filed as activators. 0.007% of 380,000 active. AID 624172; further: % of control where 0% means no effect
# Starred values were filed as active, the others as inactive; i = inactive; u = inconclusive; x = no result given; [ ] = remark or other dose. The call rests on the fitted dose curve; in most records, active means well fitted curve in the direction sought with a large enough effect; inconclusive means small, poorly fitted or top-dose-only effect, or another doubt; inactive means no such curve, though single readings can be large; an effect the other way counts as inactive or inconclusive. Potency means the concentration at half of the fitted maximal effect.
SMILES,GCN5L2 inh,GLP1R cytotox,GLP-1R inv ag,PTHR1 ag,RGS4 inhibitor,GLP-1R agonist
CC(C)C(=O)NCCc1nc2ccccc2n1CCCOc1ccc(Cl)cc1,u,u,u,-20%[57.5 µM],17%,8%
CC(=O)C1=C(O)C(=O)N(c2ccc(Br)cc2)C1c1ccccc1[N+](=O)[O-] (stereo not given),-2%,1%,-14%,i,30%,-6%
NS(=O)(=O)c1ccc(NC(=O)c2ccc(CNS(=O)(=O)c3cc(C(F)(F)F)ccc3Cl)cc2)cc1,-15%,1%,u,3%,-5%,-1%
CC(C)c1ccc(NC(=O)C(c2ccc3c(c2)OCO3)N2CCC3(CC2)OCCO3)cc1 (stereo not given),1%,-6%,u,-19%,11%,0%
Nc1nn(-c2ccccc2)nc1C(=O)OCc1ccccc1Br,-9%,0%,-22%,-7%,16%,18%
COc1cccc(NC(=S)N2CCCN(Cc3ccc(F)cc3)C2)c1,-7%,0%,u,0%,0%,16%
CCCCc1ccc(NC(=O)c2ccc(=O)n(Cc3cccc(C)c3)c2)cc1,-21%,-22%,7.1µM*,-40%,-14%,-5%
C=C1c2cccc(O)c2C(=O)C2C(=O)[C@]3(O)C(=O)C(C(N)=O)C(=O)[C@@H](N(C)C)[C@@H]3[C@@H](O)[C@H]12 (stereo not given in full),7.9µM*,-9%,-14%,-33%,-130%,-6%
COc1ccccc1N1CCN(Cc2cc(Br)c(O)c3ncccc23)CC1,-7%,1.1µM*,u,3%,-20%,-7%
Cc1cccc(OCC(O)Cn2c(=N)n(Cc3ccccc3)c3ccccc32)c1 (stereo not given),3%,-16%,u,-4%,5%,-3%
O=C(NCCC1=CCCCC1)c1ccc(Cl)c(S(=O)(=O)N2CCCCC2)c1,-19%,2%,3.5µM*,-94%,29%,8%
CSCC[C@H](NC(=O)[C@H](CC(C)C)NC(=O)CNC(=O)[C@H](Cc1ccccc1)N(C)C(=O)[C@H](Cc1ccccc1)NC(=O)[C@H](CC(=O)O)NC(=O)[C@@H](N)CC(=O)O)C(N)=O,1%,x,x,x,x,x
Cc1cccc2sc(N(CCCN(C)C)C(=O)CCc3ccccc3)nc12,0%,u,2.8µM*,i,-5%,-13%
C=CCn1c(CCc2cc(C(C)(C)C)c(O)c(C(C)(C)C)c2)n[nH]c1=S,-13%,11µM*,u,-14%,-6%,7%
COc1cc(NC(=O)CCN2CCN(C/C=C/c3ccccc3)CC2)cc(OC)c1,-1%,-19%,10µM*,i,9%,14%
CCN(CC)C1=CC(=O)OC12CCCCC2,20µM*,6%,24%,i,u,-9%
O=C(N/N=C\c1ccc(F)cc1)c1cc(OCC(F)(F)F)ccc1OCC(F)(F)F,1%,1%,0%,i,-4%,-17%
COc1cc(NC(=O)c2ccc(Cl)cc2)c(OC)cc1NC(=O)CN1CCCCC1,-4%,u,3.5µM*,i,u,19%
C#Cc1ccc(NC(=O)C2(C)CCN2C(=O)Cc2ccc(C(C)C)cc2)cc1 (stereo not given),x,-11%,u,-48%,x,5%
Cc1ccc(S(=O)(=O)N(CCCc2c(C)nc[nH]c2=O)c2ccccc2)cc1,x,-2%,-7%,-5%,5%,1%
Cc1c(C)c2c(OCC(=O)N3CCC(C(=O)O)CC3)cc3c(c2oc1=O)CCC(C)(C)O3,16µM*,5%,78%,11%,15%,1%
O=[N+]([O-])c1cc(S(=O)(=O)Nc2ccccc2)ccc1N1CCN(c2ccccc2)CC1,-9%,u,u,-39%,23%,-17%
CCN(c1ccc(NS(=O)(=O)c2cc(Cl)ccc2Cl)cc1)C(C)C,-9%,10%,11µM*,-32%,-15%,-1%
CC(C)NC(=O)c1cc(C2CCCCN2C(=O)c2ccc(C#N)cc2)on1 (stereo not given),x,2%,-8%,i,x,-2%
CCc1cc(C(=O)Nc2cc(S(=O)(=O)N(CC)CC)ccc2N2CCOCC2)sc1C,-19%,-2%,7.9µM*,-12%,-9%,5%
SMILES,GCN5L2 inh,GLP1R cytotox,GLP-1R inv ag,PTHR1 ag,RGS4 inhibitor,GLP-1R agonist
CCc1ccc2[nH]c(=O)c(CN(Cc3ccccc3OC)C(=O)Nc3ccccc3OC)cc2c1,-7%,-4%,0%,i,21%,1%
C#C[C@@]1(OC(C)=O)CC[C@H]2[C@@H]3CCC4=CC(=O)CC[C@@H]4[C@H]3CC[C@@]21C,x,x,x,x,x,3%
COc1ccc2c(c1)nc(N)n2Cc1ccccc1,-7%,-9%,-18%,-4%,5%,0%
Cc1csc(C(C#N)C(=O)c2ccc(S(=O)(=O)N3CCCC3)cc2)n1 (stereo not given),1µM*,1%,-11%,-16%[57.5 µM],-9%,-8%
Cc1cc(C)c(NC(=S)NC(NC(=O)c2ccccc2)C(Cl)(Cl)Cl)c(C)c1 (stereo not given),-4%,-18%,u,-31%,-10%,1%
OCCn1c(-c2ccc3c(c2)OCO3)csc1=Nc1ccccc1,-7%,-29%,3.5µM*,-29%,-30%,-2%
O=[N+]([O-])c1cnc(Sc2ccncn2)s1,-11%,2.8µM*,u,-64%,u,-7%
CCc1cc2c(Sc3nc4ccccc4s3)ncnc2s1,-10%,-28%,3.5µM*,-20%[57.5 µM],-16%,12%
O=C(CCNC(=O)c1ccc(Cl)cc1)NCc1ccco1,-2%,-19%,1%,i,-13%,-1%
COc1cc2cnc(-c3ccccc3)c(-c3ccc(C(F)(F)F)cc3)c2cc1OC,-19%,7%,1%,-3%,10%,1%
Cn1c(-n2cccc2)c(-c2c(-c3ccccc3)[nH]c3c2c(=O)[nH]c(=O)n3C)c(=O)[nH]c1=O,-17%,3%,4%,u,-6%,x
